Bioassay records as filed in PubChem.
HT1080 IDH1KD tx: kills HT-1080 cells with IDH1 knockdown; HT-1080 IDH1 knockdown viability, ATP luminescence, 48 h; Potency, µM (highest dose often 46.1 µM), inactives show at the highest dose activity, negative = toxicity, actives largely listed as cytotoxic; actives 2% (n = 360,000);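 also: potency is read from the fitted curve at half-maximal effect; 0% = DMSO wells and -100% = cell-free medium wells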
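CellTiter-Glo luminescence after 48 h compound exposure at 37 degrees C of IDH1-knockdown HT-1080 cells in 5% FBS RPMI. %Activity scaled between DMSO wells and cell-free media wells, with curves fitted and assigned curve classes.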
TDP1 cell CPT: DT40-hTDP1 cell growth loss with CPT. Potency, µM (doses to about 46.2 µM), for inactives: at the top dose activity change, negative = growth inhibition, hits mostly inhibitors. actives 12% (n = 420,000). chicken DT40 Tdp1-/-;hTDP1 cells + 20 nM CPT, ATP luminescence, 48 h. AID 686979; also: potency is read from the fitted curve at half-maximal effect; nearly all actives have a fitted effect of over 55% in size
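Chicken DT40 Tdp1-/- cells stably complemented with human TDP1 were seeded at 400 cells/well in medium containing 20 nM camptothecin, exposed to pin-transferred compounds, and grown at 37 °C for at least 48 hr. Viability was read as ATP luminescence.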
HT1080-NT tox: kills 2HG-producing HT-1080-NT fibrosarcoma cells; actives 1.6% (n = 360,000); Potency, µM (titrated, usually from 46.1 µM), without a hit: at the highest dose activity, negative = less viability, usual class: cytotoxic; HT-1080-NT fibrosarcoma viability, CellTiter-Glo ATP luminescence, 48 h;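 also: NT is the 2HG producing partner of a matched IDH1 knockdown line; potency is read from the fitted curve at half-maximal effect; 0% = DMSO-treated cells and -100% = media-only wells without cells; nearly all actives have a fitted effect of over 55% in size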
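750 cells/well, RPMI + 5% FBS; 2 h settle, compound pin-transfer, 48 h at 37 degrees C. CellTiter-Glo 10 min RT, luminescence. Normalized to DMSO and media-only wells.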
DT40 TDP1 no CPT: qHTS for Inhibitors of human tyrosyl-DNA phosphodiesterase 1 (TDP1): qHTS in cells in absence of CPT; DT40 Tdp1-/- hTDP1 cells, no CPT, ATP luminescence, 48 h; Potency, µM (highest dose often 46.2 µM), for the others: top-dose activity change, negative = growth inhibition, hits mostly inhibitors; actives 15% (n = 420,000); AID 686978, 2013; also: potency is read from the fitted curve at half-maximal effect; nearly all actives have a fitted effect of over 55% in size
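A cellular qHTS used chicken DT40 cells lacking endogenous Tdp1 but carrying stably transfected human TDP1. Compounds were applied without camptothecin, and cell growth kinetics were judged by ATP-dependent luminescence after ≥48 hr.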
IL1B secr inh: inhibitors of inflammasome signaling (IL-1 beta secretion) | THP-1 LPS/ATP IL-1B secretion, AlphaLISA, 16 h; hits give low values | activity change, % at 57.5 µM | actives 4.7% (n = 360,000) | AID 743279; in the data active = activity change below about -50%; inconclusive = mostly about -30% to -49%
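THP-1 cells pretreated 1 hr with compounds (up to 57.5 uM final), then stimulated with LPS (250 ng/mL final) plus ATP (1.25 mM final); secreted IL-1B measured by AlphaLISA after 16 hr, decreased signal indicating inhibition.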
Numbers without * were called inactive. The list is not random: actives were taken first. Their share in the collection is about 19%. Unless noted, calls follow the shape of the dose curve; as a rule, active = well fitted curve in the direction sought with a large enough effect; inconclusive = small, poorly fitted or top-dose-only effect, or another doubt; inactive = no such curve, though single readings can be large; an effect the other way counts as inactive or inconclusive. Unless noted, % is scaled to controls: 0 for no effect and ±100 for the full control effect.

Screening CC(=O)Nc1ccc(NC(=O)c2nc(SCc3ccccc3F)ncc2Cl)cc1 returned TDP1 cell CPT -22% and DT40 TDP1 no CPT -8%.
C(=Cc1cnnc2ccccc12)c1ccccc1 was read as HT1080 IDH1KD tx -4%, TDP1 cell CPT inconclusive, HT1080-NT tox -20%, DT40 TDP1 no CPT inconclusive and IL1B secr inh -63*.
`O=[N+]([O-])c1ccccc1N/N=C/c1cc2ccccc2nc1Cl` gave HT1080 IDH1KD tx 13%, TDP1 cell CPT 4.1µM*, HT1080-NT tox 4%, DT40 TDP1 no CPT inconclusive and IL1B secr inh 0.
Screening COCCNC(=S)N/N=C(\C)c1ccc(Cl)s1 returned HT1080 IDH1KD tx 0%, TDP1 cell CPT inconclusive, HT1080-NT tox inconclusive, DT40 TDP1 no CPT 21µM* and IL1B secr inh -96*.
`CCN(CC)C(=O)C[n+]1cccc(C(N)=O)c1` gave HT1080 IDH1KD tx 18%, TDP1 cell CPT 0%, HT1080-NT tox 17%, DT40 TDP1 no CPT -3% and IL1B secr inh -2.
Screening Cc1c(C(=O)NNC(=S)Nc2ccc(S(N)(=O)=O)cc2)oc2ccccc12 returned HT1080 IDH1KD tx 19%, TDP1 cell CPT -6%, HT1080-NT tox 0%, DT40 TDP1 no CPT 5% and IL1B secr inh 19.
O=C(Cn1ncc(Cl)c(Cl)c1=O)Nc1ccc2c(c1)OCO2 was read as HT1080 IDH1KD tx 18µM*, TDP1 cell CPT 7.3µM*, HT1080-NT tox inconclusive, DT40 TDP1 no CPT 3.3µM* and IL1B secr inh -99*.
CCc1ccc(NC2=NC(C(=O)NC3CCCCC3)CC(=O)N2)cc1 (stereo not given) was read as HT1080 IDH1KD tx -2%, TDP1 cell CPT -30%, HT1080-NT tox -3%, DT40 TDP1 no CPT -10% and IL1B secr inh 5.
`CNC(=O)c1ccc2nc(-c3ccco3)c(-c3ccco3)nc2c1` gave TDP1 cell CPT 20µM* and DT40 TDP1 no CPT inconclusive.
Screening CCN(CC)S(=O)(=O)c1ccc(/C=C/C(=O)N(c2ccccn2)C2CCCCC2)cc1 returned HT1080 IDH1KD tx -9%, TDP1 cell CPT inconclusive, HT1080-NT tox 8%, DT40 TDP1 no CPT 12µM* and IL1B secr inh 47.
Screening CCOC(=O)c1cnc2c(-c3ccccc3)c(-c3ccccc3)nn2c1C returned HT1080 IDH1KD tx 20%, TDP1 cell CPT -19%, HT1080-NT tox 2%, DT40 TDP1 no CPT inconclusive and IL1B secr inh 8.
For O=C1[C@H]2[C@@H](c3ccc(F)cc3)N3C(=O)N(c4ccccc4)C(=O)[C@@]3(Cc3ccccc3)[C@H]2C(=O)N1C1CCCCC1 the results were HT1080 IDH1KD tx 8%, TDP1 cell CPT inconclusive, HT1080-NT tox 12%, DT40 TDP1 no CPT -11% and IL1B secr inh -1.
For Cc1ccc(CNC(=O)c2nn(C)c3c2CS(=O)(=O)c2ccccc2-3)cc1 the results were HT1080 IDH1KD tx 3%, TDP1 cell CPT 16µM*, HT1080-NT tox 26%, DT40 TDP1 no CPT inconclusive and IL1B secr inh -53*.
For CCOC(=O)C1CCCN(C(=O)c2cc(C)n(C(C)(C)C)n2)CC1 (stereo not given) the results were HT1080 IDH1KD tx 7%, TDP1 cell CPT -5%, HT1080-NT tox 9%, DT40 TDP1 no CPT -22% and IL1B secr inh 15.
Screening CSCc1c(C(=O)Nc2ccccc2N2CCOCC2)oc2ccccc12 returned HT1080 IDH1KD tx 4%, TDP1 cell CPT 16µM*, HT1080-NT tox 21%, DT40 TDP1 no CPT 7.3µM* and IL1B secr inh 29.
For CC(C)Cn1c(-c2cccs2)nc2nc3ccccc3nc21 the results were HT1080 IDH1KD tx -8%, TDP1 cell CPT 16µM*, HT1080-NT tox -11%, DT40 TDP1 no CPT 15µM* and IL1B secr inh -9.
Screening COc1ccc(-c2noc(CCCC(=O)NCc3ccco3)n2)cc1OC returned HT1080 IDH1KD tx 6%, TDP1 cell CPT -1%, HT1080-NT tox 7%, DT40 TDP1 no CPT inconclusive and IL1B secr inh 5.
